# Assay results as given in PubChem BioAssay AID977606 (Broad Institute, 2014).
# In all, about 1,500 compounds went through this assay and about 430 (29%) were called active. No rule for the calls is given here. Not all results are given here. Measured potencies and affinities stand elsewhere.
# Test: insulin secretion activators without glucose, dose response, counter-screen for glucose-dependent insulin secretion activators, cell-based, INS-1E, Gaussia luciferase, luminescence, cherry-pick (AID 977606);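 also: 0% = median of neutral control wells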
# Details: INS-1E Gaussia luciferase insulin secretion, no glucose, 100% = twice neutral-control luminescence; series mostly up to 35 µM; activation: at the top concentration
row,Compound,activation
1,NS(=O)(=O)c1ccc(CNC(=O)c2cc(S(=O)(=O)N3CCOCC3)ccc2N2CCCC2)cc1,6.71% (inactive)
2,CCOc1ccc2oc(=O)cc(CN3CCOCC3)c2c1,5.59% (inactive)
3,CCCNC(=O)c1ccccc1NC(=O)COc1ccc(OC)cc1,-5.49% (inactive)
4,Cc1cccc(NC(=O)c2ccc(OCc3c(C)noc3C)cc2)c1C,21% (inactive)
5,COc1ccc(Nc2nc(NCc3cccs3)nc3ccsc23)cc1OC,-8.88% (inactive)
6,COc1ccc(C(=O)/C=C2\NCCc3cc(OC)c(OC)cc32)cc1OC,-11.3% (inactive)
7,COC(=O)c1ccc(OC)c(OC2CCCC2)c1,11.1% (inactive)
8,Cc1cccc2nc(-c3ccco3)c(Nc3ccccc3)n12,3.49% (inactive)
9,Cc1ccc(C(=O)c2sc(Nc3ccccc3)c(C#N)c2N)cc1,10.1% (inactive)
10,CNc1ccc2ncc(-c3ccc(OC)c(OC)c3)n2n1,14.6% (inactive)
11,C/C=C/Cn1c(N2CCCCCC2)nc2c1c(=O)[nH]c(=O)n2C,2.02% (inactive)
12,CC(C)CCn1c(N2CCCC2)nc2c1c(=O)[nH]c(=O)n2C,28.9% (inactive)
13,CCCCCCn1c(SCC(C)C)nc2c1c(=O)[nH]c(=O)n2C,5.74% (inactive)
14,CN(Cc1ccccc1)c1nc2c(c(=O)[nH]c(=O)n2C)n1Cc1ccccc1,-4.81% (inactive)
15,C/C(Cl)=C/CSc1nc2c(c(=O)[nH]c(=O)n2C)n1C(C)C,36% (inactive)
16,Cn1c(=O)[nH]c(=O)c2c1nc(NC1CCCC1)n2Cc1ccccc1,-2.64% (inactive)
17,CCCN1C[C@@H](C)[C@@H](OC)CN(C)C(=O)c2ccc(NC(=O)c3cccc(F)c3)cc2OC[C@H]1C,-6.93% (inactive)
18,O=C(O)C1Cc2c([nH]c3ccccc23)C(c2ccc3c(c2)OCO3)N1 (configuration not stated),6.64% (inactive)
19,COc1cc2c(cc1OC)-c1cc(NCc3ccccn3)nc(=O)n1CC2,-6.24% (inactive)
20,CCOc1ccc(CCNS(=O)(=O)c2cn(C)cn2)cc1OCC,-10.6% (inactive)
21,CC(=O)N1CCN(C(=O)COC(=O)c2ccc(S(C)(=O)=O)cc2)CC1,39.2% (inactive)
22,CC(C)(C)NC(=O)N1c2ccccc2Sc2ccccc21,11.4% (inactive)
23,CCn1ncc2c1C(=O)NC1c3ccccc3C(=O)N21 (configuration not stated),0.44% (inactive)
24,O=C(NNC(=O)c1cc2cc3ccccc3nc2s1)c1cccc(C(F)(F)F)c1,-11% (inactive)

row,Compound,activation
1,Cc1cc(C)cc(C(=O)NC(=S)Nc2ccc(-c3cc4ccccc4oc3=O)cc2)c1,13.7% (inactive)
2,C=CCn1c(-c2csc(-c3ccc(OC)c(OC)c3)n2)n[nH]c1=S,-1.01% (inactive)
3,COc1ccc(-c2nc(CCl)cs2)cc1OC,5.17% (inactive)
4,O=C(c1ccccc1)N(C(=O)c1ccccc1)N1CCCC1,3.14% (inactive)
5,CN(c1ccc(C(=O)N2CCN(Cc3ccccc3)CC2)cc1)S(=O)(=O)c1ccccc1,-21.2% (inactive)
6,CCCn1nc(NC(=O)c2ccco2)c2cc3ccccc3nc21,4.53% (inactive)
7,CCn1nc(NC(=O)c2ccco2)c2cc3ccccc3nc21,1.13% (inactive)
8,O=C1c2cccnc2C(Nc2ccc(F)c(Cl)c2)N1Cc1cccs1 (configuration not stated),-9.46% (inactive)
9,CCOc1cc(/C=N/NC(=O)CCn2nnc3ccccc32)ccc1O,15.9% (inactive)
10,CCOc1ccccc1OCCC(=O)NNC(=O)Cn1nc(C)cc1C,5.71% (inactive)
11,N#CCc1nn(-c2ccccc2)c2ncnc(N)c12,-0.351% (inactive)
12,CN(C)CCCN(C(=O)c1ccco1)c1nc2c(F)cccc2s1,3.36% (inactive)
13,O=C(c1cccnc1)N(Cc1ccccc1)c1ccccc1,24% (inactive)
14,COc1ccc(-c2nc(N3CCC(C)CC3)[nH]c(=O)c2C#N)cc1,-8.77% (inactive)
15,COc1ccc(-c2ccc(SCc3cccnc3)nn2)cc1OC,7.88% (inactive)
16,CC(C)CCN(CC(=O)NCc1ccc(F)cc1)S(=O)(=O)c1ccccc1F,-21.4% (inactive)
17,O=C(COC(=O)C1CCC1)NC(=O)c1ccccc1,-4.65% (inactive)
18,O=C(NN(Cc1ccccc1)Cc1ccccc1)c1ccccc1,-14.6% (inactive)
19,O=C(c1ccc2c(c1)OCO2)N1CCN(S(=O)(=O)c2ccccc2)CC1,-5.95% (inactive)
20,O=C(O)c1ccc(S(=O)(=O)NCc2ccc3c(c2)OCO3)cc1,-2.19% (inactive)
21,OC(c1ccc(Cl)cc1)C(CN1CCOCC1)c1ccccc1 (configuration not stated),-9.66% (inactive)
22,CC(C)OCC(O)CN1CCC(Cc2ccccc2)CC1 (configuration not stated),-3.38% (inactive)
23,COC(=O)CN(c1cccc(C)c1)S(=O)(=O)c1ccccc1,-3.43% (inactive)
24,COCCNC(=O)c1ccc(N(C)S(=O)(=O)c2ccc(OC)c(OC)c2)cc1,14.3% (inactive)

row,Compound,activation
1,CCOc1ccc(-c2nc(CSc3nnc(N)s3)cs2)cc1OC,-24.8% (inactive)
2,C=CCNC(=O)COc1coc(CN2CCN(C(=O)c3ccco3)CC2)cc1=O,-8.24% (inactive)
3,C=C[C@@]1(C)CC(=O)[C@]2(O)[C@@]3(C)[C@@H](O)CCC(C)(C)[C@@H]3[C@H](O)[C@H](OC(C)=O)[C@@]2(C)O1,16.2% (inactive)
4,Nc1nc(N)nc(-c2ccc(Cl)cc2)n1,20.1% (inactive)
5,Cc1cccc(-c2cc3nc4c(c(N5CCCC(O)C5)n3n2)CCC4)c1 (configuration not stated),-17.7% (inactive)
6,C=C1[C@@H](O)[C@H](CC(C)C)N(Cc2ccccc2Br)S1(=O)=O,1.38% (inactive)
7,CCn1nnc(NC(=O)c2sc3ccccc3c2Cl)n1,9.4% (inactive)
8,Cc1c(NC(=S)NC(=O)c2sc3ccccc3c2Cl)cccc1C(=O)O,-3.09% (inactive)
9,Fc1ccc(-c2csc3nnc(SCc4cccnc4)n23)cc1,-10.5% (inactive)
10,CC(C)(C)OC(=O)N1CCCN(C(=O)c2ccc(Cl)cc2)CC1,-6.9% (inactive)
11,COc1nc(Nc2ccccc2)nc(OC)n1,18.4% (inactive)
12,CC1(C)N=C(c2ccccc2)C(c2ccccc2)=N1,-1.46% (inactive)
13,COc1ccc2nc3ccccc3nc2c1NC(=O)c1ccc(Cl)cc1,21.8% (inactive)
14,Cc1c(C)n(CCCN(C)C)c2ncnc(Nc3ccccc3)c12,-21.3% (inactive)
15,COc1ccc(C)c(-n2c(=O)n(Cc3ccccc3)c(=O)c3[nH]cnc32)c1,-3.94% (inactive)
16,COc1ccc(CCn2nnc(-c3ccc(NC(C)=O)c(Cl)c3)n2)cc1,-1.36% (inactive)
17,Cc1ccc(OCC(=O)NC(C)c2ccccc2)cc1 (configuration not stated),9.34% (inactive)
18,NC(=O)COC(=O)c1ccccc1Oc1ccccc1,2.37% (inactive)
19,Fc1ccc(-c2cc(C(F)(F)F)nc(-n3cncn3)n2)cc1,21.9% (inactive)
20,CCOC(=O)c1cnc2c(cnn2C)c1Oc1ccc(OC)cc1,5.49% (inactive)
21,CCOC(=O)Nc1ccc2c(c1)Sc1ccccc1N2C(=O)CCN1CCOCC1,0.499% (inactive)
22,CCNc1nc(CC)nc2c1oc1ccccc12,8.28% (inactive)
23,CCCCn1c(-c2ccncc2)nc2c1c(=O)[nH]c(=O)n2CC(C)C,31.7% (inactive)
24,COCCn1c(-c2ccc3ccccc3c2)nc2c1c(=O)[nH]c(=O)n2CC(C)C,10.6% (inactive)
